NCOA1 inh: human NCOA1 inhibition; Q15788; HEK293 GAL4-SRC1 luciferase reporter, luminescence; inhibition, % at 3.6 µM; hit rate 0.12% among 360,000; AID 588354;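 active = inhibition above the campaign mean plus 3 SD, with each screening campaign given its own cutoff, cut at about 60% in these data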;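 also: 0% = DMSO treated cells and 100% = gossypol at 36 µM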
Target sequence (Q15788 whole entry, looked up, the tested form may be a part): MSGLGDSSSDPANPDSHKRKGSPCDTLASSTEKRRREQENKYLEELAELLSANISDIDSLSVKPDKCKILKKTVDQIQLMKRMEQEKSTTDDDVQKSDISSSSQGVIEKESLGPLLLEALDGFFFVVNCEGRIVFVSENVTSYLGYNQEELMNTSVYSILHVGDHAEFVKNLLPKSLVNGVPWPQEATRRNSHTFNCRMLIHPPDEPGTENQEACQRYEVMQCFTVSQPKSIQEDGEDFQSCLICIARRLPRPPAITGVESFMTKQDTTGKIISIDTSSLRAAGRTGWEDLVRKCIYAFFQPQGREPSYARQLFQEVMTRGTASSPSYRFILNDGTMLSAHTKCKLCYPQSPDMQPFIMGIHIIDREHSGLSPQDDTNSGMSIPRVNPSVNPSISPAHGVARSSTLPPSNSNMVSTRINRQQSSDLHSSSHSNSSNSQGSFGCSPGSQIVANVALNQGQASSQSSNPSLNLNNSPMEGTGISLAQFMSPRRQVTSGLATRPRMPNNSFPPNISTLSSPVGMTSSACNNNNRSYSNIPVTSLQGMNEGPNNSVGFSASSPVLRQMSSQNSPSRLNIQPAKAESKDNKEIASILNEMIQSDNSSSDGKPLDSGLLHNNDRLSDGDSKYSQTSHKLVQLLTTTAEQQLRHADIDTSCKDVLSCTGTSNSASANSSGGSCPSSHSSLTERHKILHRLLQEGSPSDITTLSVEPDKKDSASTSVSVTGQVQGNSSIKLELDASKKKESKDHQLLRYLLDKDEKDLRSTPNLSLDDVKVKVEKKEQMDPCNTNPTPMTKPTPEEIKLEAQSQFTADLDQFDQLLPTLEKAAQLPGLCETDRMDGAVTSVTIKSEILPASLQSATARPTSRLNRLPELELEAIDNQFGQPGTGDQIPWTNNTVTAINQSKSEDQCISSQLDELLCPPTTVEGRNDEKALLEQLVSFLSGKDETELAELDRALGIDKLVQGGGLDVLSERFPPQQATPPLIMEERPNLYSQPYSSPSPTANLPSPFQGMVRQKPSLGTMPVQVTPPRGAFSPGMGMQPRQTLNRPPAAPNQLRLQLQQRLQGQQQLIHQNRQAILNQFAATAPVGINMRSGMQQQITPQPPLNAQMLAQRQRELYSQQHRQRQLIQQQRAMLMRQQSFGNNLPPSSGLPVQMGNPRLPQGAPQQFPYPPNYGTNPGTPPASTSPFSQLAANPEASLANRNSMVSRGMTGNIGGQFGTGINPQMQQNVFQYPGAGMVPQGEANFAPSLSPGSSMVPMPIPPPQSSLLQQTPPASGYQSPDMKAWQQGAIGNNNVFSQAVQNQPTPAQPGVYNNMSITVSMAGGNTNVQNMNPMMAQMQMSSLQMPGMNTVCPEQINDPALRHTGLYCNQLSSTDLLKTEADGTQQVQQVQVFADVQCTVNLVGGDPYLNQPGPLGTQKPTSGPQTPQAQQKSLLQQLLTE
LRH-1 inv ag: suppresses constitutive activity of human LRH-1; O00482; HEK293T StAR-luciferase reporter, LRH-1 transfected, 24 h; inhibition, % at 3.6 µM; hit rate 0.13% among 360,000; AID 602396;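 active = inhibition above the mean inhibition of all tested compounds plus 3 SD, cut at about 73% in these data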;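 also: 0% = DMSO wells and 100% = reporter-only cells lacking LRH-1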
COUP-TFII inh: NR2F2 (human) inhibition, primary screen; P24468; HEK293T NGFI-A luciferase reporter, luminescence; inhibition, % at 8.6 µM; hit rate 0.7% among 370,000; AID 686940;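 active = inhibition above a per-plate cutoff, mean inhibition of test wells between control levels plus 3 SD, cut at about 38% in these data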;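 also: cells cotransfected with COUP-TFII expression vector driving the NGFI-A reporter; 0% = median of COUP-TF2 test wells and 100% = reporter-only cells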
NCOA2 inhibitor: inhibits human steroid receptor coactivator 2 | HEK293 GAL4-SRC2 luciferase reporter, luminescence | inhibition, % at 9 µM | hit rate 0.17% among 370,000;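 active = inhibition above the mean inhibition of all tested compounds plus 3 SD, set per campaign, cut at about 52% in these data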;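 also: 0% = DMSO treated cells and 100% = cells given Gossypol at 36 µM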
NCOA3 inh: inhibitors of human steroid receptor coactivator 3 (SRC3); HEK293 GAL4-SRC3 luciferase reporter, luminescence; inhibition, % at 3.6 µM; hit rate 0.17% among 360,000; AID 588352;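 active = inhibition above a per-campaign cutoff, the mean of all compounds plus 3 SD, cut at about 60% in these data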;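 also: 0% = DMSO-treated cells and 100% = gossypol-treated cells at 36 µM; higher means less SRC3-driven luciferase light from the GAL4 reporter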
An asterisk follows results filed as active; nt = no result shown. The list is not random: actives were taken first. Their share in the collection is about 0.83%.

SMILES | NCOA1 inh | LRH-1 inv ag | COUP-TFII inh | NCOA2 inhibitor | NCOA3 inh
Oc1ccc(C2C=C(c3ccc(F)cc3)Nc3ncnn32)cc1 (stereo unspecified) | 66.0* | 0.3 | 0.4 | 20.0 | 10.8
C/C(=N/NC(=O)CSc1nnc(SCc2ccc(C)cc2)s1)c1cccc(O)c1 | nt | nt | 35.0 | 17.3 | nt
O=C(C=P(c1ccccc1)(c1ccccc1)c1ccccc1)c1ccccc1-c1ccccc1C(=O)C=P(c1ccccc1)(c1ccccc1)c1ccccc1 | 58.6 | 94.4* | 79.8* | 8.5 | 61.9*
O=C(NCc1cccs1)C1C2C=CC3(CN(Cc4ccccc4)C(=O)C13)O2 (stereo unspecified) | nt | nt | -9.4 | 10.3 | nt
COc1cccc(NC(=O)Nc2c(-c3ccc(C)cc3)nc3ncccn23)c1 | nt | nt | -0.6 | 3.0 | nt
COc1ccc(NC(=O)Nc2ccc(OCc3ccccc3)cc2)cn1 | -22.6 | 15.3 | 10.5 | 13.1 | 11.6
COc1ccc(CC(=O)NC2CCCCN(Cc3ccc(Cl)cc3)C2=O)cc1OC (stereo unspecified) | nt | nt | 15.3 | 9.0 | nt
O=C(Nc1nc(-c2ccc3c(c2)OCCO3)cs1)c1ccc(S(=O)(=O)N2CCCCC2)cc1 | 22.0 | 5.5 | -3.8 | 17.7 | 36.2
COC(=O)c1cn(NC(=O)c2cc([N+](=O)[O-])ccc2F)c(=O)c2ccccc12 | 69.5* | 76.4* | 28.4 | 59.0* | 78.1*
C/C(CC(=O)NC1C2CC3CC(C2)CC1C3)=N\NC(=O)Cc1cccs1 (stereo unspecified) | -23.6 | -9.6 | -10.6 | 98.1* | -9.1
COc1ccc2c(c1)-c1c(ssc1=S)C(C)(C)N2 | 58.2 | 45.9 | 24.2 | 42.3 | 65.7*
c1ccc(-c2cccc(-c3ccccn3)n2)nc1 | 80.6* | 97.6* | nt | nt | 83.6*
COc1cccc2[nH]c(=O)c(-c3ccccc3)cc12 | -60.6 | -97.8 | -30.8 | -44.1 | 83.4*
CCC(=O)Nc1cc(SCCO)cc([N+](=O)[O-])c1 | 9.8 | -1.3 | 30.9 | -9.3 | 0.2
CCN(CC)S(=O)(=O)c1cccc(C(=O)N/N=C(\C)c2ccc(O)cc2O)c1 | -13.9 | -17.0 | 2.4 | 36.8 | 69.8*
C#CCCC(=O)O[C@H]1CCC[C@@]2(C(=O)N(Cc3ccccc3)c3ccccc32)[C@H]1NC(=O)CCc1ccccc1 | nt | nt | 8.9 | -29.4 | nt
O=C1CC(=O)OC(c2ccc([N+](=O)[O-])cc2)O1 | -16.7 | 9.4 | nt | nt | 78.2*
CCCCCCCCC[n+]1cccc2c3ccccc3ccc21 | 57.9 | 95.8* | nt | nt | 71.3*
O=C(/C=C/c1ccc(O)cc1)c1ccc(NC2=C(N3CCCCC3)C(=O)c3ccccc3C2=O)cc1 | 26.3 | 76.1* | 10.9 | 1.7 | 41.8
O=C(N/N=C/c1cc2c3c(c1O)CCCN3CCC2)c1ccccc1O | 65.8* | 63.1 | -27.7 | 6.8 | 68.5*
N#CCC(=O)Nc1ccc(C(=O)OCC(=O)C23CC4CC(CC(C4)C2)C3)cc1 | 10.4 | 4.3 | -6.0 | 14.0 | -17.8
O=c1c2ccccc2nc(N/N=C/c2c(O)ccc3ccccc23)n1O | 66.6* | 84.4* | 32.4 | 18.1 | 74.3*
C[C@@H](C(=O)Nc1ccc2c(c1)OCCO2)n1c(=O)[nH]c2ccccc2c1=O | 60.7 | 52.1 | 27.6 | 41.4 | 67.2*
COc1ccccc1OCC(=O)NNC(=O)C1CCN(c2ncnc3sc(C)c(C)c23)CC1 | -12.1 | 1.4 | 1.9 | 16.5 | 36.1
COc1ccc(OCc2nn3c(-c4ccccc4)nnc3s2)cc1 | nt | nt | 5.7 | -0.5 | nt
SMILES | NCOA1 inh | LRH-1 inv ag | COUP-TFII inh | NCOA2 inhibitor | NCOA3 inh
Cc1ccc(NS(=O)(=O)c2cc3c(cc2Cl)NC(=O)CO3)cc1C | nt | nt | 13.6 | nt | nt
COc1ccc2c(c1)-c1c(ssc1=S)C(C)(C)N2C(=O)CSC1=NCCS1 | 38.6 | 9.6 | 52.4* | 45.4 | 30.5
N=c1c2c(-c3ccccc3)c(-c3ccccc3)n(Cc3ccccc3)c2ncn1CCO | 52.3 | 49.6 | 14.6 | -51.8 | 69.3*
COc1ccccc1NC(=O)c1ccc(S(=O)(=O)N2CCCC2)cc1 | 12.8 | -29.0 | 4.3 | -15.7 | -9.5
COc1ccc2cc3c(N)nn(C(=O)c4ccc(F)cc4)c3nc2c1 | 60.1 | 19.7 | 34.2 | 30.7 | 48.7
Cc1nn(CCC(=O)NNC(=O)NCc2ccccc2)c(C)c1[N+](=O)[O-] | nt | nt | 2.7 | 15.2 | nt
C=CCn1c(C)cc(C2=NNC(=Nc3ccc(C)cc3)SC2)c1C | -2.9 | -1.7 | -2.5 | -12.2 | 17.2
COc1ccccc1NC1=C(N2CCCCC2)C(=O)c2ccccc2C1=O | 73.6* | 97.1* | nt | nt | 79.7*
Cc1c(C)c2cccnc2c2ncccc12 | 42.4 | 86.7* | nt | nt | 54.2
COc1ccccc1C(=O)NC1CCCCN(Cc2cccc(C(F)(F)F)c2)C1=O (stereo unspecified) | nt | nt | 27.4 | 2.1 | nt
O=C(c1ccc(F)cc1)C1CCN(Cc2ccc(F)cc2)CC1 | -5.3 | 25.2 | 26.7 | -7.1 | -7.9
CC(=NNC(=S)Nc1cccc(Cl)c1)c1ccccn1 | 58.0 | 45.9 | 7.5 | 29.8 | 67.3*
COc1cc2ccccc2ccc1=NO | 47.5 | 36.3 | 14.9 | 54.1* | 48.6
COc1ccccc1-c1cc2nc(C)c(CCC(=O)NCc3ccc(F)cc3)c(C)n2n1 | 4.5 | -6.1 | 7.2 | -17.1 | 12.8
CCc1ccc(-c2nc(CS(=O)CC(=O)NCc3ccco3)c(C)o2)cc1 (stereo unspecified) | 21.3 | 40.6 | 31.6 | 54.4* | 32.8
O=C(/C=C/c1ccco1)Nc1cccc(S(=O)(=O)N2CCOCC2)c1 | -3.6 | -27.6 | 1.3 | 4.0 | -9.5
Cc1ccccc1CN1CCCCC(NC(=O)c2ccc(F)c(F)c2)C1=O (stereo unspecified) | nt | nt | -0.9 | 25.0 | nt
CC(NCc1ccco1)C(=O)N1CCCN(C)CC1 (stereo unspecified) | nt | nt | -0.2 | 12.3 | nt
CCOc1ccc(Nc2ncnc3ccc([N+](=O)[O-])cc23)cc1 | 69.2* | 37.3 | 28.8 | 45.0 | 54.9
COc1ccc(-c2[nH]ncc2-c2ccc3c(c2)OCCO3)c(O)c1 | 67.2* | 39.0 | 22.8 | 49.1 | 65.0*
CN(c1ccc(NC(=O)CCc2c[nH]c3ccccc23)cc1)c1ccccn1 | nt | nt | -6.4 | 0.5 | nt
O=C(COc1ccc(S(=O)(=O)NC2CCCCC2)cc1)N1CCN(c2cccc(Cl)c2)CC1 | 7.5 | 15.8 | 57.2* | 24.5 | 25.7
COCCCN=C1NN=C(c2cc(C)n(Cc3ccco3)c2C)CS1 | -133.4 | -110.1 | -34.4 | -61.7 | -87.4
O=C1[C@@H]2Cc3c([nH]c4ccccc34)C(c3ccc([N+](=O)[O-])cc3)N2C(=O)CN1C1CC1 (stereo partly specified) | 75.2* | 50.9 | 26.0 | -8.3 | 68.7*
COCCN(C(=O)CCl)C(C(=O)NC1CCCCC1)c1ccccc1C (stereo unspecified) | 21.6 | 27.7 | -11.7 | 53.8* | 59.4
Cc1c[nH]c2cccc(-c3ccccc3)c12 | nt | nt | 0.5 | -23.8 | nt

Screening data: PubChem BioAssay, The Scripps Research Institute Molecular Screening Center
